“And” between values parts separate entries of the source, which are not always exact repeats. Equal entries are not always repeated. About 2,000 (36%) of roughly 5,500 compounds were called active. Roughly 18% stayed inconclusive and do not appear here. Rule as the data show it: active = normalized growth mostly below about 0.91 (no sharp cut-off); inconclusive = no clear call, values can overlap the other calls; inactive = mostly above about 0.92. Some of the results follow.
Assay: chemical genetic growth profiling, strain panel (AID 1159580);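 also: tested at 20 µM; growth read once vehicle control cultures reached saturation at 30 °C; 1 = growth at the plate median or of vehicle wells; lower values mean less growth of the strain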
Conditions: S. cerevisiae deletion strains, growth OD

Measured: normalized growth

O=C(O)c1cccnc1
inactive: locus YAL013W, strain DEP1, hits give low values 0.987 | locus YAL021C, strain ccr4, hits give low values 1 | locus YAL026C, strain drs2, hits give low values 0.993 | locus YAL030W, strain snc1, hits give low values 0.994 | locus YBL061C, strain skt5, hits give low values 1.02 | locus YBR009C, strain hhf1, hits give low values 1.01 | locus YBR021W, strain FUR4, hits give low values 1.02 | locus YBR023C, strain chs3, hits give low values 1.01 | locus YBR171W, strain sec66, hits give low values 0.997 | locus YBR229C, strain ROT2, hits give low values 0.96 | locus YBR231C, strain swc5, hits give low values 0.996 | locus YBR279W, strain paf1, hits give low values 1 | locus YCL011C, strain gbp2, hits give low values 0.984 | locus YCL016C, strain dcc1, hits give low values 1.03 | locus YCL029C, strain bik1, hits give low values 1.01 | locus YCL061C, strain MRC1, hits give low values 1 | locus YCL069W, strain vba3, hits give low values 0.976 | locus YCR088W, strain abp1, hits give low values 0.992 | locus YDL005C, strain med2, hits give low values 0.98 | locus YDL035C, strain GPR1, hits give low values 0.968 | locus YDL040C, strain nat1, hits give low values 0.987 | locus YDL074C, strain BRE1, hits give low values 1.02 | locus YDL101C, strain DUN1, hits give low values 1.01 | locus YDL134C, strain PPH21, hits give low values 0.984 | locus YDL185W, strain tfp1, hits give low values 1.01 | locus YDL192W, strain arf1, hits give low values 1 | locus YDR001C, strain nth1, hits give low values 0.992 | locus YDR069C, strain doa4, hits give low values 1.01 | locus YDR101C, strain arx1, hits give low values 1.02 | locus YDR137W, strain rgp1, hits give low values 1.05 | locus YDR150W, strain NUM1, hits give low values 0.983 | locus YDR159W, strain sac3, hits give low values 0.977 | locus YDR162C, strain NBP2, hits give low values 0.985 | locus YDR195W, strain ref2 1.01 | locus YDR297W, strain sur2, hits give low values 0.996 | locus YDR318W, strain mcm21, hits give low values 1.04 | locus YDR334W, strain swr1, hits give low values 0.971 | locus YDR335W, strain msn5, hits give low values 0.993 | locus YDR388W, hits give low values 1 | locus YDR392W, strain spt3, hits give low values 0.973 | locus YDR502C, strain sam2, hits give low values 1 | locus YEL003W, strain gim4, hits give low values 0.985 | locus YEL037C, strain rad23, hits give low values 0.977 | locus YEL061C, strain CIN8 (second series), hits give low values 0.98 | locus YEL061C, strain CIN8, hits give low values 0.989 | locus YER015W, strain faa2, hits give low values 0.998 | locus YER016W, strain bim1, hits give low values 0.992 | locus YER110C, hits give low values 0.985 | locus YER111C, strain swi4, hits give low values 0.999 | locus YER155C, strain BEM2 (second series), hits give low values 0.995 | locus YER155C, strain BEM2, hits give low values 1.02 | locus YER167W, strain BCK2, hits give low values 0.982 | locus YFR010W, strain ubp6, hits give low values 0.995 | locus YGL078C, strain dbp3, hits give low values 1 | locus YGL086W, strain mad1, hits give low values 1.02 | locus YGL167C, strain pmr1, hits give low values 1.01 | locus YGL173C, strain kem1, hits give low values 1.01 | locus YGL227W, strain vid30, hits give low values 0.987 | locus YGL240W, strain doc1, hits give low values 1.01 | locus YGL248W, strain PDE1, hits give low values 0.983 | locus YGL253W, strain hxk2, hits give low values 0.987 | locus YGR078C, strain PAC10, hits give low values 1.04 | locus YGR135W, strain pre9, hits give low values 1.05 | locus YGR229C, strain SMI1, hits give low values 1.03 | locus YGR252W, strain gcn5, hits give low values 0.919 | locus YHR013C, strain ard1, hits give low values 1.04 | locus YHR027C, strain rpn1, hits give low values 1.01 | locus YHR030C, strain SLT2, hits give low values 0.997 and 1 | locus YHR079C, strain IRE1 (second series), hits give low values 1.01 | locus YHR079C, strain IRE1, hits give low values 1.03 | locus YHR094C, strain hxt1, hits give low values 0.999 | locus YHR129C, strain ARP1, hits give low values 1.01 | locus YHR142W, strain chs7, hits give low values 1.01 | locus YHR200W, strain rpn10, hits give low values 1.02 | locus YIL066C, strain RNR3, hits give low values 0.982 | locus YIL073C, strain SPO22, hits give low values 1.01 | locus YIL125W, strain kgd1, hits give low values 0.984 | locus YIR030C, strain dcg1, hits give low values 0.996 | locus YJL092W, strain hpr5, hits give low values 0.978 | locus YJL095W, strain BCK1 (second series), hits give low values 1 | locus YJL095W, strain BCK1, hits give low values 1.05 and 0.999 | locus YJL115W, strain asf1, hits give low values 0.973 | locus YJL129C, strain trk1, hits give low values 0.949 | locus YJL134W, strain LCB3, hits give low values 0.991 | locus YJL154C, strain vps35, hits give low values 0.977 | locus YJL164C, strain tpk1, hits give low values 1.02 | locus YJL166W, strain qcr8, hits give low values 0.988 | locus YJL168C, strain set2, hits give low values 1 | locus YJL187C, strain SWE1 (second series), hits give low values 0.996 | locus YJL187C, strain SWE1, hits give low values 0.99 | locus YJR043C, strain POL32, hits give low values 1.05 | locus YJR066W, strain TOR1, hits give low values 0.971
